Screens as filed in PubChem.
FLuc inh-1: Firefly luciferase inhibition profiling of diverse chemical library using quantitative high-throughput screening. Luciferin 4-monooxygenase (Photinus pyralis), P08659. purified P. pyralis luciferase, luminescence, biochemical. Potency, µM (titrated, usually from 115 µM), usual class: inhibitors. hit rate 2.5% among 76,000; also: % is scaled to controls: 0 for no effect and ±100 for the full control effect; nearly all actives have a fitted effect of over 65% in size
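Purified 10nM P. pyralis luciferase with 10uM D-luciferin and 10uM ATP in 50mM Tris acetate pH 7.5, 10mM Mg acetate, 0.01% Tween-20, 0.05% BSA. qHTS titration; luminescence read by CCD imager.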
HEK cytotox: Cytotoxic Profiling in HEK 293 Cell Line of Diverse Libraries Using Quantitative High-Throughput Screening. HEK 293 viability, ATP luminescence (CellTiter-Glo), 48-72 h. Potency, µM (top dose mostly 115 µM), inactives show top-dose activity change, negative = cytotoxicity, hits mostly inhibitors. hit rate 6.6% among 94,000. AID 1345083, 2018; also: % is scaled to controls: 0 for no effect and ±100 for the full control effect; nearly all actives have a fitted effect of over 60% in size
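ATP-coupled CellTiter-Glo luminescence served as viability read-out, recorded 10 min after reagent addition at room temperature. HEK 293 cells, 250 cells/well, had been incubated with pintool-transferred compound for 48 or 72 hr at 37 degree Celsius.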
NPR1 antag: Natriuretic polypeptide receptor (hNpr1) antagonism - Primary qHTS. Atrial natriuretic peptide receptor 1 (Homo sapiens), P16066. HEK293 hNpr1 GloSensor cGMP, ANP-stimulated luminescence. hit rate 1.6% among 76,000. Potency, µM (top dose mostly 46.3 µM), without a hit: at the top dose activity change, negative = inhibition, most hits filed as inhibitors; calls by dose curve; also: % is scaled to controls: 0 for no effect and ±100 for the full control effect; nearly all actives have a fitted effect of over 60% in size
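HEK293 cells stably expressing human Npr1 and cGMP GloSensor pGS-40F, loaded 2 h with 2% GloSensor reagent, given compound 30 min at room temperature. Luminescence read before and 20 min after 0.1 nM hNppA.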
GPT2 inh: Primary qHTS assay for inhibitors of Glutamate pyruvate transaminase 2 (GPT2) | Recombinant GPT2, coupled pyruvate oxidase/HRP Amplex Red fluorescence | Potency, µM (top dose mostly 57.7 µM), inactives show top-dose activity change, negative = inhibition, usual class: inhibitors | hit rate 0.25% among 100,000; also: % is scaled to controls: 0 for no effect and ±100 for the full control effect; nearly all actives have a fitted effect of over 60% in size
Target sequence (Q8TD30 whole entry, looked up): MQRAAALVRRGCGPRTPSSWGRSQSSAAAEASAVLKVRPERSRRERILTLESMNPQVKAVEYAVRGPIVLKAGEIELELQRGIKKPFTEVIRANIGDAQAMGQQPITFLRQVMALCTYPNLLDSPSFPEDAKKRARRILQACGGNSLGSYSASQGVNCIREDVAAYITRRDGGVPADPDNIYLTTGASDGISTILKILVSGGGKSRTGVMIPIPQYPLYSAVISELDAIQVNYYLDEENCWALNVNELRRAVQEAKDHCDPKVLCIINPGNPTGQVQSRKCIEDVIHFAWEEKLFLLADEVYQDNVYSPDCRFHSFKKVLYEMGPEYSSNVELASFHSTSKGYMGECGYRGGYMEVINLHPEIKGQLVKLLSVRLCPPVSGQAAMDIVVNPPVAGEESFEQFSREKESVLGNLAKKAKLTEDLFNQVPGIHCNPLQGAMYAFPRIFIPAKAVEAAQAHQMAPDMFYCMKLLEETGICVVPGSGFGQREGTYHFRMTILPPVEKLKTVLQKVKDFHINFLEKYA
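Recombinant GPT2 (10ng/uL) with 250uM a-KG and 2mM L-alanine, 30 min at room temperature, in HEPES pH 7.5 buffer. Pyruvate detected by pyruvate oxidase/HRP/Amplex Red fluorescence after 30 min in the dark; AOA (50uM) as positive control.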
3T3 cytotox: Cytotoxic Profiling in NIH 3T3 Cell Line of Diverse Libraries Using Quantitative High-Throughput Screening; NIH 3T3 viability, CellTiter-Glo ATP luminescence, 48-72 h; Potency, µM (titrated, usually from 96.7 µM), for inactives: at the highest dose activity change, negative = cytotoxicity, actives largely listed as inhibitors; hit rate 4.3% among 94,000; AID 1345082, 2018; also: % is scaled to controls: 0 for no effect and ±100 for the full control effect; nearly all actives have a fitted effect of over 55% in size
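Cytotoxicity was measured by CellTiter-Glo ATP luminescence after 48 or 72 h compound exposure at 37 °C. Mouse NIH 3T3 fibroblasts were seeded at 400 cells/well and dosed by 23 nL pin transfer.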
FLuc SDR no ATP: Firefly luciferase (FLuc-C-HiBiT) SDR gain of signal screen - without ATP; hit rate 7.8% among 1,300; shares compounds with FLuc inh-1; Purified FLuc-C-HiBiT, Nano-Glo HiBiT luminescence, no ATP; Potency, µM (series often up to 32.7 µM), without a hit: at the highest dose activation (signal gain), usual class: activators; also: nearly all actives have a fitted effect of over 55% in size
FLuc SDR ATP: Firefly luciferase (FLuc-C-HiBiT) SDR gain of signal screen - plus ATP. hit rate 8.7% among 1,300. Potency, µM (series often up to 32.7 µM), for inactives: at the top dose activation (gain of signal), actives largely listed as activators. purified FLuc-C-HiBiT + ATP, HiBiT complementation luminescence. shares compounds with FLuc inh-1;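 also: signal reports ligand binding via conformational change of the enzyme rather than luciferase catalysis; % of control where 0% means no effect; nearly all actives have a fitted effect of over 55% in size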
FLuc inh-2: Firefly luciferase (FLuc-C-HiBiT) enzymatic inhibition screen - Functional assay | shares compounds with FLuc inh-1 | purified FLuc-C-HiBiT enzyme, luciferin luminescence | Potency, µM (highest dose often 32.7 µM), without a hit: at the top dose activity change, negative = inhibition, actives largely listed as inhibitors | hit rate 42% among 1,300 | AID 1963320, 2024; also: % is scaled to controls: 0 for no effect and ±100 for the full control effect; nearly all actives have a fitted effect of over 70% in size
* hit, by the source's call; i = inactive; ? = inconclusive; nt = not tested or not shown; [ ] = remark or other dose. The list is not random: actives were taken first. Their share in the collection is about 10%. Unless noted, calls follow the shape of the dose curve; as a rule, active = well fitted curve in the direction sought with a large enough effect; inconclusive = small, poorly fitted or top-dose-only effect, or another doubt; inactive = no such curve, though single readings can be large; an effect the other way counts as inactive or inconclusive. Potency is read from the fitted curve at half-maximal effect.

SMILES	FLuc inh-1	HEK cytotox	NPR1 antag	GPT2 inh	3T3 cytotox	FLuc SDR no ATP	FLuc SDR ATP	FLuc inh-2
Cc1cc(NCCc2cnccn2)nc(-c2ccccc2O)n1	10µM*	?	0.3%	-17.6%	?	16.4%	12.6%	-16.7%
Cc1cc(=O)n(CC(=O)NCc2ccc3c(c2)OCO3)c(N2CCc3ccccc3C2)n1	i	?	-3.2%	i	?	nt	nt	nt
CCCCNC(=O)c1cccc2c1CCN2C(=O)C1CC1	i	3.3%	-2.4%	i	?	nt	nt	nt
O=C(COc1ccccc1Cl)Nc1ccc(-c2nc3ccccc3s2)cc1	nt	nt	nt	nt	nt	11.7%	8.0%	-5.0%
COc1cccc(C(=O)NC2CCN(C(=O)c3ccc(-c4cccs4)cc3)CC2)c1	nt	-17.7%	nt	i	-18.9%	nt	nt	nt
CCOCCNC(=O)C1(c2ccc(Cl)cc2)CCOCC1	nt	-0.3%[172 µM]	nt	nt	-3.8%[138 µM]	nt	nt	nt
O=C(c1nc(-c2ccccc2)c2ccccn12)N1CCCC1	i	?	2.1%[70.6 µM]	i	-11.6%[138 µM]	nt	nt	nt
COCCN1CCNc2cc(-c3cccc(OC)c3)ncc2C1	nt	nt	nt	nt	nt	?	14.5%[49.3 µM]	20.2µM*
Cc1cc(NC(=O)c2ccc(CN3CC[C@H](O)C3)cc2)ccc1F	0.891µM*	?	10µM*	1.9%[11.5 µM]	?	?	?	1.97µM*
COc1cccc(-c2cc(C(=O)NCCOc3ccccc3)[nH]n2)c1	i	?	-19.5%	-2.9%	?	nt	nt	nt
Cc1ccc2nc([C@H]3CCN(Cc4cccs4)C3)[nH]c2c1	7.08µM*	56.2µM*	-28.1%[70.6 µM]	i	?	15.6%[49.3 µM]	17.4%[49.3 µM]	?
CS(=O)(=O)N1CC2(CCCCN2CC2CC2)Cc2ccccc21 (centres undefined)	nt	-7.5%	nt	i	-1.0%	nt	nt	nt
CCCCn1c(=O)c(C(=O)N2CCN(C(=O)C(C)(C)C)CC2)nc2cccnc21	nt	0.5%	nt	i	-21.9%	nt	nt	nt
CC1(c2cccnc2)N(Cc2ccccc2)C(=O)OC12CCN(C(=O)C1CCOCC1)CC2 (centres undefined)	i	-4.4%	2.0%	4.0%	?	nt	nt	nt
COc1cccc(CCC(=O)N2CCCCCC2CN2CCC(OC)CC2)c1 (centres undefined)	i	-27.4%	-9.4%	4.6%	-16.6%	nt	nt	nt
O=C(C1CCC1)N1c2ccccc2CC1c1noc(C2CCOCC2)n1 (centres undefined)	1.78µM*	?	?	0.9%	-15.2%	21.1%	18.5%	?
CCn1cnnc1CC1CCN(C(=O)c2cc(-c3ccc(C)c(C)c3)nc3ccccc23)CC1	7.94µM*	?	-15.6%	i	39.8µM*	?	?	2.79µM*
COCCCn1c(=O)c(C(=O)N2CCCC2)nc2cccnc21	nt	-1.3%[172 µM]	nt	i	-14.0%[138 µM]	nt	nt	nt
Cc1ccc(F)cc1-c1ccc(COc2ccc3c(cnn3CCC(=O)O)c2)cc1	22.4µM*	?	-13.6%[70.6 µM]	-4.2%[88.5 µM]	?	18.8%[49.3 µM]	11.8%[49.3 µM]	?
O=c1[nH]c(C2CCN(CC3CCCC3)CC2)nc2ccc(F)cc12	i	-13.5%	10.7%	2.8%	-4.5%	nt	nt	nt
O=C(Nc1ccc2c(c1)OCO2)c1cccc2c1CCN2C(=O)Nc1ccc(F)cc1	0.708µM*	?	7.08µM*	i	-27.7%	13.1%	0.248µM*	0.197µM*
COc1cccc(F)c1-c1ccc(COc2ccc3c(cnn3CCC(=O)O)c2)cc1	25.1µM*	?	-8.4%[70.6 µM]	-17.3%[88.5 µM]	?	16.2%[49.3 µM]	10.1%[49.3 µM]	?
COC(=O)C1CCN(c2csc3ccc(C)cc3c2=O)CC1	nt	nt	nt	nt	nt	30.7%	?	7.85µM*
CCc1cccc(OCC(=O)c2ccc3c(c2)N(CC(=O)NCc2ccco2)C(=O)CO3)c1	i	?	-16.5%	i	-18.9%	nt	nt	nt
CC(C)(C)C1CCc2nc(NC(=O)c3cccc(Cl)c3)sc2C1 (centres undefined)	nt	nt	nt	nt	nt	17.3%	16.3%	2.48µM*
SMILES	FLuc inh-1	HEK cytotox	NPR1 antag	GPT2 inh	3T3 cytotox	FLuc SDR no ATP	FLuc SDR ATP	FLuc inh-2
COc1ccc(Cn2c(C3CCN(C(=O)c4ccc(Cl)cc4)CC3)n[nH]c2=O)cc1	i	-0.7%	-3.7%	0.7%	-12.7%	nt	nt	nt
CCc1cc(=O)n(CC(=O)N2CCN(c3ccc(OC)cc3)CC2)c(-c2ccccc2)n1	i	-5.4%	4.8%	-28.1%	i	nt	nt	nt
Cc1noc(-c2cn(C3CCN(C(=O)c4ccc(C#N)cc4)CC3)nn2)n1	i	-1.8%	0.3%	i	-12.8%	nt	nt	nt
Cc1nn(-c2ccccc2)c2c1C(C)N(C1CCN(C(=O)NC(C)C)C1)C2=O (centres undefined)	nt	-19.8%	nt	nt	?	nt	nt	nt
CCCCN(Cc1ccccc1)Cc1cn[nH]c1-c1ccc(OC)cc1OC	i	?	-0.6%	i	?	nt	nt	nt
Cc1cc2c(c(-c3nc4ccccc4s3)c1)OC(CNC(=O)CCc1cccnc1)C2 (centres undefined)	nt	nt	nt	nt	nt	14.4%	8.9%	?
O=C(c1cc2ccc3cccnc3c2[nH]1)N1CCCCC1	nt	nt	nt	nt	nt	11.1µM*	?	1.57µM*
COc1ccc(CN2CCC3(C2)C(=O)Nc2ccccc23)cc1 (centres undefined)	nt	?	nt	i	-1.5%	nt	nt	nt
CNC(=O)c1cc(C2CC2)nc2c1c(C1CCN(C(=O)Cc3ccccn3)CC1)nn2C	nt	0.5%	nt	nt	i	nt	nt	nt
Cc1csc(NC(=O)c2ccc3c(c2)OCC(=O)N(C)C3)n1	5.01µM*	-15.7%[172 µM]	nt	4.3%[88.5 µM]	?	24.4%[49.3 µM]	?	?
O=C1c2ccccc2CN1C1CCN(Cc2ccccc2)CC1	nt	3.1%	nt	-2.2%	i	nt	nt	nt
COc1cccc(CN2CCc3c(cc(C(=O)Nc4cc(C)ccc4OC)n3C)C2)c1	8.91µM*	31.6µM*	-5.7%	-10.2%	?	11.8%	14.0%	-11.5%
